Source: PubChem BioAssay
Where “and” joins values, the source holds several entries; their conditions need not be identical. Identical values can stand only once. Calls of active or inactive are those of the source. Cut-off read from the data, not from the text of the source, unless noted: active = nuclear beta-catenin stimulation mostly above about 4.2% (no sharp cut-off); inactive = mostly below about 10%.

Legend:
[1] = Wnt pathway potentiators raising nuclear beta-catenin – imaging, WNT3A-conditioned medium, mouse C2C12, NPC library, primary screen (AID 1117326); conditions: stronger effect = higher value
[2] = stimulators of insulin release from INS-1E, primary screen, cell-based, 5 mM glucose, NPC library (AID 1117329;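 active = compound raises insulin release from rat beta cells at 5 mM glucose, no numeric limit stated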); conditions: rat INS-1E insulin secretion, at 10 µM, stronger effect = higher value
[3] = growth inhibition of GSK3B-pretreated HCT116 cells – cell-based, CellTiter-Glo, 0.2 to 20 µM (AID 1117336;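 active = compounds lowering colon cancer cell viability after pretreatment blocking the GSK3B kinase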); conditions: HCT116 viability after GSK3B inhibitor, at 20 µM, stronger effect = higher value
[4] = inhibition of endothelial tube formation, primary screen, imaging, VEGF stimulated, CD31 staining, tube area, NPC library (AID 1117340;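 active = compound that reduces growth-factor-driven endothelial tube area in a mixed cell culture, no cutoff stated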); conditions: VEGF-stimulated ADSC/ECFC co-culture, at 10 µM, stronger effect = higher value
[5] = GLP1 release stimulators, primary, NCI-H716, NPC library (AID 1117341;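 active = compound raises GLP1 secretion from the human gut endocrine cells, with no numeric limit stated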); conditions: NCI-H716 cells, at 10 µM, stronger effect = higher value
[6] = HCT116 colon cancer cell growth inhibition, primary screen, CellTiter-Glo luminescence, NPC library (AID 1117342;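 active = compounds that lower survival of HCT116 colon cancer cells in the luminescence readout, no numeric limit stated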); conditions: at 20 µM (top of the series)
[7] = reduced SW480 viability measured with CellTiter-Glo, NPC library, primary (AID 1117343;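 active = compounds that lower viability of the colon cancer cells in the luminescence readout, with no numeric limit stated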); conditions: CellTiter-Glo luminescence; at 20 µM (top of the series) unless noted
[8] = NPC library primary testing for decreased DLD-1 cell viability via CellTiter-Glo (AID 1117346;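 active = compounds that lower survival of DLD-1 colon cancer cells in the luminescence readout, no cutoff given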); conditions: DLD-1 viability, CellTiter-Glo luminescence; at 20 µM (top of the series)
[9] = target: Mitogen-activated protein kinase 7 (Homo sapiens) (UniProt Q13164); assay: Gal4-ERK5 driven luciferase induction – cell-based, HTS, primary screen (AID 1508626;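 active = luciferase signal above three times the same-plate solvent-only control wells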;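 note: luciferase driven by Gal4-ERK5 fusion binding five Gal4 sites before minimal TATA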); conditions: HeLa Gal4-ERK5 transactivation, 18 h, at 5 µM, stronger effect = higher value
Mitogen-activated protein kinase 7 (Homo sapiens), sequence (Q13164 whole entry, looked up, the tested form may be a part): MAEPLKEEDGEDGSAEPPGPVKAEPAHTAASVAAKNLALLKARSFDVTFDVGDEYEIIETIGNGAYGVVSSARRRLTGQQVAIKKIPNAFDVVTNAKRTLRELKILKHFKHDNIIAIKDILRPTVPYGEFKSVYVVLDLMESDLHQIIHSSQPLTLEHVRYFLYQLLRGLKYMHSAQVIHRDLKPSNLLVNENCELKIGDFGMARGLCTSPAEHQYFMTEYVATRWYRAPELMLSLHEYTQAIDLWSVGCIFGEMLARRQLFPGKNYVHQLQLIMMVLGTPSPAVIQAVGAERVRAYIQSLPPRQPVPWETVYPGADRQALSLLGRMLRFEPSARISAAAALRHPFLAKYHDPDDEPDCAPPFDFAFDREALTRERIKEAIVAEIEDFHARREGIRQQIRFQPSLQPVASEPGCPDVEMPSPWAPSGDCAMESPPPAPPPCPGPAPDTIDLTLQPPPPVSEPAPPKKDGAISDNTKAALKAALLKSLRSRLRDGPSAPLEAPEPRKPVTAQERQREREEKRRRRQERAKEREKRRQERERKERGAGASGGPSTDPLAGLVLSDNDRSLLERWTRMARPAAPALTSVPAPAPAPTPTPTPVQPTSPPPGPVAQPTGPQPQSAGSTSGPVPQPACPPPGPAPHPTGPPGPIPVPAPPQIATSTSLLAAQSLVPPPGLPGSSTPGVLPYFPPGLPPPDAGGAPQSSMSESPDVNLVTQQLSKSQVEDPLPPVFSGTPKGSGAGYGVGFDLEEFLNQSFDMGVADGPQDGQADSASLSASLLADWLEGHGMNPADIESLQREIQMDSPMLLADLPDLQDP

[10] = target: NAD(+) hydrolase SARM1 (Homo sapiens) (UniProt Q6SZW1); assay: blocking NAD cleavage by SARM1 SAM-TIR – cell lysate, NAD-Glo luminescence (AID 1508614;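 active = compound whose remaining NAD level is above about 45 nM, limit read from the data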;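 note: higher remaining NAD means stronger inhibition of SARM1 NADase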); conditions: SAM-TIR HEK293T lysate NADase, at 1 µM, stronger effect = higher value
NAD(+) hydrolase SARM1 (Homo sapiens), sequence (Q6SZW1 whole entry, looked up): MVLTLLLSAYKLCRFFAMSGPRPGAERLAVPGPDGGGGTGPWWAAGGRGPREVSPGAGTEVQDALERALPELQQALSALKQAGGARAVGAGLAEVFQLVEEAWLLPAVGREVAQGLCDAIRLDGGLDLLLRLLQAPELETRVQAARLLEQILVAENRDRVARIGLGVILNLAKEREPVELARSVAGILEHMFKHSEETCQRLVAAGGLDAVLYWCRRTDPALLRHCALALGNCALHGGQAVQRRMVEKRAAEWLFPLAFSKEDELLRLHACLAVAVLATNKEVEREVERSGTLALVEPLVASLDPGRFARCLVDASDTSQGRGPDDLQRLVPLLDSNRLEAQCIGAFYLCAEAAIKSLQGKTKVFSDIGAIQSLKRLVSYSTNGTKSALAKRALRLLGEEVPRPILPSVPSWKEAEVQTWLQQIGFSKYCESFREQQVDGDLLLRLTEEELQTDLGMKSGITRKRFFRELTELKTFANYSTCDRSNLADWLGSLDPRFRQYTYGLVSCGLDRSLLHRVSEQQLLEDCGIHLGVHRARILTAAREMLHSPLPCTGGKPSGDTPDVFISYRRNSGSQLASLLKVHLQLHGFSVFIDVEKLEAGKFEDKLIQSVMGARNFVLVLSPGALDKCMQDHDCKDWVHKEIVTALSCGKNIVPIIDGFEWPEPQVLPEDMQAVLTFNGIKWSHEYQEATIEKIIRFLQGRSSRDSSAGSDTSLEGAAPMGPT

[11] = growth inhibition, single agents and combos, ICB984, cell-based, cisplatin or BGB combos, synergistic combos for chromothripsis tumors (AID 1671451; call rule not given here;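 note: cells exposed for 96 hours before readout; 0% = vehicle DMSO and 100% = killing by high DMSO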); conditions: ICB984 medulloblastoma cells, drug combinations, stronger effect = higher value
[12] = viability loss with induced miR-34 in A549 – imaging, A549 dox-inducible miR-34, nuclei and caspase counts, primary screen (AID 1347080;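 active = compounds whose cell count with miR-34 switched on is under 0.7 times the count with it off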); conditions: A549 miR-34 inducible, Hoechst nuclei count, 48 h
[13] = MELAS cybrid and Rieske KO viability enhancers – cell-based, MELAS cybrids, Rieske KO mouse fibroblasts, CellTiter-Glo, primary screen (AID 1508586;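 active = mean z-score across replicates of 1.96 or higher in either the MELAS or the Rieske mutant cell line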;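 note: z relative to plate mean and SD of compound and empty wells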); conditions: low glucose

O=C(O)C(S)C(S)C(=O)O (stereo unspecified)
nuclear beta-catenin stimulation ([1]; at 10 µM): 2.3% (inactive) | nuclear beta-catenin stimulation ([1]; stimulation, at 2 µM): 0.8% | insulin secretion stimulation [2]: 1.3% (inactive) | viability decrease [3]: -17% (inactive) | tube area decrease [4]: 14% (inactive) | GLP1 secretion stimulation [5]: 6.2% (inactive) | inhibition of viability [6]: -11.3% (inactive) | viability decrease (inhibition) [7]: -31.1% (inactive) | viability decrease (inhibition) [8]: -4.5% (inactive) | luciferase signal [9]: 96 AU (inactive)

O=C(CCCl)NCCc1ccccc1
nuclear beta-catenin stimulation ([1]; at 10 µM): -0.5% (inactive) | nuclear beta-catenin stimulation ([1]; stimulation, at 2 µM): 0.2% | insulin secretion stimulation [2]: 1.5% (inactive) | viability decrease [3]: -9.9% (inactive) | tube area decrease [4]: -1.9% (inactive) | GLP1 secretion stimulation [5]: -1.9% (inactive) | inhibition of viability [6]: -2.8% (inactive) | viability decrease (inhibition) [7]: -1.5% (inactive) | viability decrease (inhibition) [8]: -7.5% (active) | remaining NAD [10]: 10 nM (inactive)

C[C@H](O)CN(C)C
nuclear beta-catenin stimulation ([1]; at 10 µM): -0.1% (inactive) | nuclear beta-catenin stimulation ([1]; stimulation, at 2 µM): 1.5% | insulin secretion stimulation [2]: 0.35% (inactive) | GLP1 secretion stimulation [5]: -2.5% (inactive)

CC(=C(CCOC(=O)C(C)C)SSC(CCOC(=O)C(C)C)=C(C)N(C=O)Cc1cnc(C)nc1N)N(C=O)Cc1cnc(C)nc1N
nuclear beta-catenin stimulation ([1]; at 10 µM): -0.6% (inactive) | nuclear beta-catenin stimulation ([1]; stimulation, at 2 µM): 4.5% | insulin secretion stimulation [2]: 31.5% (active) | viability decrease [3]: 20.6% (inactive) | inhibition of viability [6]: 30.9% (inactive) | viability decrease (inhibition) [7]: -6.3% (inactive) | viability decrease (inhibition) [8]: -3.9% (inactive)

CSc1ccc(/C=C2/C(C)=C(CC(=O)O)c3cc(F)ccc32)cc1
nuclear beta-catenin stimulation ([1]; at 10 µM): -1.4% (inactive) | nuclear beta-catenin stimulation ([1]; stimulation, at 2 µM): -0.1% | insulin secretion stimulation [2]: 1.85% (inactive) | GLP1 secretion stimulation [5]: 9.9% (inactive)

O=C(OCc1ccccc1)c1cccnc1
nuclear beta-catenin stimulation ([1]; at 10 µM): -0.5% (inactive) | nuclear beta-catenin stimulation ([1]; stimulation, at 2 µM): -2.3% | insulin secretion stimulation [2]: 0.3% (inactive) | GLP1 secretion stimulation [5]: -1.9% (inactive)

CO[C@H]1O[C@@H]2O[C@@]3(C)CC[C@H]4[C@H](C)CC[C@@H]([C@@H]1C)[C@@]24OO3
nuclear beta-catenin stimulation ([1]; at 10 µM): 1.9% (inactive) | nuclear beta-catenin stimulation ([1]; stimulation, at 2 µM): 11.7% | insulin secretion stimulation [2]: -0.85% (inactive) | viability decrease [3]: 33.2% (inactive) | GLP1 secretion stimulation [5]: 2% (inactive) | inhibition of viability [6]: -3% (inactive) | viability decrease (inhibition) [7]: 2.9% (inactive) | viability decrease (inhibition) [8]: 7.2% (inactive)

C=CCCCCCCCCC(=O)OC
nuclear beta-catenin stimulation ([1]; at 10 µM): 2.7% (inactive) | nuclear beta-catenin stimulation ([1]; stimulation, at 2 µM): 2% | insulin secretion stimulation [2]: 2.85% (inactive) | GLP1 secretion stimulation [5]: 1.2% (inactive)

CN1C[C@@H]2C[C@H]1CN2c1cc2c(cc1F)c(=O)c(C(=O)O)cn2C1CC1
nuclear beta-catenin stimulation ([1]; at 10 µM): 0.8% (inactive) | nuclear beta-catenin stimulation ([1]; stimulation, at 2 µM): -0.6% | insulin secretion stimulation [2]: 0.3% (inactive) | viability decrease [3]: 10.6% (inactive) | tube area decrease [4]: -6.5% (inactive) | GLP1 secretion stimulation [5]: -0.3% (inactive) | inhibition of viability [6]: 3.9% (inactive) | viability decrease (inhibition) [7]: -13% (inactive) | viability decrease (inhibition) [8]: -40.5% (inactive) | inhibition ([11]; BGB IC20 combo, at 0.005 µM): -24.2% | inhibition ([11]; BGB IC40 combo, at 0.005 µM): -26.9% | inhibition ([11]; BGB IC40 combo, at 0.05 µM): -20.5% | inhibition ([11]; at 0.5 µM): -31.1% (inactive) | inhibition ([11]; cisplatin combo, at 0.05 µM): -23.9% | inhibition ([11]; cisplatin combo, at 0.5 µM): -25.9% | inhibition ([11]; cisplatin combo, at 5 µM): -68.4% | inhibition ([11]; measured here: 5 uM single agent, at 5 µM): -23.8%

CC(=O)N(c1onc(C)c1C)S(=O)(=O)c1ccc(N)cc1
nuclear beta-catenin stimulation ([1]; at 10 µM): 0.7% (inactive) | nuclear beta-catenin stimulation ([1]; stimulation, at 2 µM): 0.2% | insulin secretion stimulation [2]: -0.8% (inactive) | viability decrease [3]: -73.1% (inactive) | tube area decrease [4]: -1% (inactive) | GLP1 secretion stimulation [5]: -0.8% (inactive) | inhibition of viability [6]: -3.87% (inactive) | viability decrease (inhibition) [7]: 30.4% (inactive) | viability decrease (inhibition) [8]: 5.3% (inactive) | luciferase signal [9]: 40 AU (inactive)

O=C(O)c1cc(N=Nc2ccc(O)c(C(=O)O)c2)ccc1O
nuclear beta-catenin stimulation ([1]; at 10 µM): 1.3% (inactive) | nuclear beta-catenin stimulation ([1]; stimulation, at 2 µM): 8.5% | insulin secretion stimulation [2]: 0.9% (inactive) | viability decrease [3]: 15.9% (inactive) | inhibition of viability [6]: 20.6% (inactive) | viability decrease (inhibition) [7]: -10.4% (inactive) | viability decrease (inhibition) [8]: 18.3% (inactive) | fold change ([12]; stronger effect = lower value, cell number ratio, induced over uninduced): 0.936 (inactive) and 1.24 (inactive) | fold change ([12]; measured here: relative caspase fold change +Dox/-Dox): 0.766 and 0.877 | cell count ([12]; measured here: total cells with miR-34 induction, stronger effect = lower value): 9060 and 9000 | cell count ([12]; measured here: total cells without miR-34 induction): 9680 and 7270 | z-score ([13]; MELAS cybrid survival, CellTiter-Glo 48 h, stronger effect = higher value): -0.277 (inactive) | z-score ([13]; Rieske KO mouse fibroblast survival, CellTiter-Glo 72 h): -0.199 | remaining NAD [10]: 10 nM (inactive)

Cc1cc(-c2ccc(N=Nc3c(S(=O)(=O)O)cc4cc(S(=O)(=O)O)cc(N)c4c3O)c(C)c2)ccc1N=Nc1c(S(=O)(=O)O)cc2cc(S(=O)(=O)O)cc(N)c2c1O
nuclear beta-catenin stimulation ([1]; at 10 µM): -3.5% (inactive) | nuclear beta-catenin stimulation ([1]; stimulation, at 2 µM): -1.8% | insulin secretion stimulation [2]: 2.95% (inactive) | viability decrease [3]: 35.2% (inactive) | GLP1 secretion stimulation [5]: -8.7% (inactive) | inhibition of viability [6]: 22.2% (inactive) | viability decrease (inhibition) [7]: 37.9% (inactive) | viability decrease (inhibition) [8]: 23.9% (inactive)

Cc1cccc(C)c1NC(=O)CC12CCCN1CCC2
nuclear beta-catenin stimulation ([1]; at 10 µM): 4.2% (inactive) | nuclear beta-catenin stimulation ([1]; stimulation, at 2 µM): 1.3% | insulin secretion stimulation [2]: 0.3% (inactive) | GLP1 secretion stimulation [5]: 5% (inactive)

O=[N+]([O-])c1cccc(S(=O)(=O)NCCNS(=O)(=O)c2cccc([N+](=O)[O-])c2)c1
nuclear beta-catenin stimulation ([1]; at 10 µM): 0.3% (inactive) | nuclear beta-catenin stimulation ([1]; stimulation, at 2 µM): 0.2% | insulin secretion stimulation [2]: -0.55% (inactive) | viability decrease [3]: 38.9% (inactive) | GLP1 secretion stimulation [5]: 3.1% (inactive) | inhibition of viability [6]: 7.6% (inactive) | viability decrease (inhibition) [7]: 6.5% (inactive) | viability decrease (inhibition) [8]: 14.5% (inactive)

COC(=O)CCCCC(CCSS/C(CCO)=C(\C)N(C=O)Cc1cnc(C)nc1N)SC(C)=O (stereo unspecified)
nuclear beta-catenin stimulation ([1]; at 10 µM): 1% (inactive) | nuclear beta-catenin stimulation ([1]; stimulation, at 2 µM): -1% | insulin secretion stimulation [2]: 0.75% (inactive) | GLP1 secretion stimulation [5]: 0.4% (inactive)

CC(C)=CCC[C@@](C)(O)[C@H]1CC=C(C)CC1
nuclear beta-catenin stimulation ([1]; at 10 µM): 1.8% (inactive) | nuclear beta-catenin stimulation ([1]; stimulation, at 2 µM): 4% | insulin secretion stimulation [2]: 3.6% (inactive) | viability decrease [3]: -34.3% (inactive) | tube area decrease [4]: 5% (inactive) | GLP1 secretion stimulation [5]: 2.7% (inactive) | inhibition of viability [6]: -4.77% (inactive) | viability decrease (inhibition) [7]: -13% (inactive) | viability decrease (inhibition) [8]: -9.9% (inactive) | luciferase signal [9]: 32 AU (inactive)

CN(C)CCCO[C@@H]1[C@H]2OC(C)(C)O[C@H]2O[C@@H]1C(O)CO (stereo partly specified)
nuclear beta-catenin stimulation ([1]; at 10 µM): -2% (inactive) | nuclear beta-catenin stimulation ([1]; stimulation, at 2 µM): -1% | insulin secretion stimulation [2]: 0.9% (inactive) | viability decrease [3]: 24.4% (inactive) | tube area decrease [4]: -18.7% (inactive) | GLP1 secretion stimulation [5]: 0.3% (inactive) | inhibition of viability [6]: 55.2% (active) | viability decrease (inhibition) [7]: 13.2% (inactive) | viability decrease (inhibition) [8]: 66.4% (active)

O=C(O)C1(C(=O)O)CCC1.[NH2-].[NH2-].[Pt+2]
nuclear beta-catenin stimulation ([1]; at 10 µM): 0% (inactive) | nuclear beta-catenin stimulation ([1]; stimulation, at 2 µM): -2.2% | insulin secretion stimulation [2]: -0.3% (inactive) | viability decrease [3]: 67.5% (active) | tube area decrease [4]: 55.4% (active) | GLP1 secretion stimulation [5]: 3% (inactive) | inhibition of viability [6]: 31.7% (inactive) | viability decrease (inhibition) [7]: 2.3% (inactive) | viability decrease (inhibition) [8]: 5.7% (inactive) | remaining NAD [10]: 10 nM (inactive) | luciferase signal [9]: 40 AU (inactive)
